# Results taken from paper PMC7862700, “An all-to-all approach to the identification of sequence-specific readers for epigenetic DNA modifications on cytosine”.
# Tests used:
# Assay in all cases: DAPPL (digital affinity profiling via proximity ligation, sequencing); 10 mM Tris-HCl pH 7.5, 50 mM NaCl, 1 mM DTT, 4% glycerol, room temperature, 30 min; GST-TFs on glutathione beads, 16-mer random dsDNA library, 0.1% formaldehyde crosslink after washing; high values mean tight binding
# Conditions in all cases: protein: recombinant; tags: N-terminal GST; dsDNA, one strand shown
# ELK1 = target: T1, ELK1 (Homo sapiens, UniProt P19419 1-428)
# T1 sequence: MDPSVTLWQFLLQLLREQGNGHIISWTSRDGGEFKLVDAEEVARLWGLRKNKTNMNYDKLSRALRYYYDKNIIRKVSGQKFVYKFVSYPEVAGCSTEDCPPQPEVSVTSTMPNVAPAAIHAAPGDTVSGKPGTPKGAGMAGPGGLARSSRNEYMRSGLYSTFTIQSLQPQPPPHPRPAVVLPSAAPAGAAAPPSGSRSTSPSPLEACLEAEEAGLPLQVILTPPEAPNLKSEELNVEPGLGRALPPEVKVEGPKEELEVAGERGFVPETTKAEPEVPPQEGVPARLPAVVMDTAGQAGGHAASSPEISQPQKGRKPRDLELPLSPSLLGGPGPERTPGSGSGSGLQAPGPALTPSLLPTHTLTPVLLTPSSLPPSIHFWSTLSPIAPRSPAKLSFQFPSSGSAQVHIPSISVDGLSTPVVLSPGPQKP
# Outline: (§1)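 A tag-only sample was pooled with DNA-barcoded human transcription factors that had been expressed in yeast as GST fusions and captured on glutathione beads. The pools were incubated for 30 min at room temperature with 200 nmole of a random double-stranded 16-mer DNA library in Tris/NaCl/DTT/glycerol buffer, then washed, crosslinked with 0.1% formaldehyde, proximity-ligated (BsaI/T4 ligase, 1 h, 37 °C), PCR-amplified and sequenced on an Illumina NextSeq500. Binding signal is each hexamer's read frequency for a factor divided by its frequency for the tag-only sample.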
# GABPA = target: T2, GABPA (Homo sapiens, UniProt Q06546 1-454)
# T2 sequence: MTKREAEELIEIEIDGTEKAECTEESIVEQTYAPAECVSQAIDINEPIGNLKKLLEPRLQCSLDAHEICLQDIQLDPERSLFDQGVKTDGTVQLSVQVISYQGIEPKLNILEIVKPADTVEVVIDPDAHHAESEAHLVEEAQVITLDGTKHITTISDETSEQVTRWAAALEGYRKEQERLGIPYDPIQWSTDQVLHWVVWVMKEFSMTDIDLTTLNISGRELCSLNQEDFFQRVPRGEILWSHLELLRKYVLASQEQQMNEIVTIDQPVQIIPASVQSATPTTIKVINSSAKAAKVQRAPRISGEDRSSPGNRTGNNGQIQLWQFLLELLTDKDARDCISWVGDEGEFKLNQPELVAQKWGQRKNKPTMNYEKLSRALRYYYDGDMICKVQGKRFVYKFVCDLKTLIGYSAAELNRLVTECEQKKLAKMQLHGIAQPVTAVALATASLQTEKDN
# Outline: as §1
# ERG = target: T3, ERG (Homo sapiens, UniProt P11308 1-479)
# T3 sequence: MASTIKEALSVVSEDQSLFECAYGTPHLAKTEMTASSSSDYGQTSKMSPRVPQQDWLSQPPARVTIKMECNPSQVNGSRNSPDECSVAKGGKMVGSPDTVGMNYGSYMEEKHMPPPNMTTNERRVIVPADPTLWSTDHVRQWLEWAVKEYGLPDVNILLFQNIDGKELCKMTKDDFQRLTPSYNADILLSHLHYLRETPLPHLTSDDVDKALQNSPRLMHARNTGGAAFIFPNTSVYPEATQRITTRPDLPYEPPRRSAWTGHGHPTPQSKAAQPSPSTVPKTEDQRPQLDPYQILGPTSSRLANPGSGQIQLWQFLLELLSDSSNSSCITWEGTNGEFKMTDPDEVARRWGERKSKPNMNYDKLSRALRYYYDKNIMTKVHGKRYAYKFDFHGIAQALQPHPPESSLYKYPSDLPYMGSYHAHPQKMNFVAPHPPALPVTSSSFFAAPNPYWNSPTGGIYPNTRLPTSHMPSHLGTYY
# Outline: as §1
# ELF1 = ELF1 (Homo sapiens, UniProt P32519 1-619)
# Outline: as §1
# EHF = target: T4, EHF (Homo sapiens, UniProt Q9NZC4 1-300)
# T4 sequence: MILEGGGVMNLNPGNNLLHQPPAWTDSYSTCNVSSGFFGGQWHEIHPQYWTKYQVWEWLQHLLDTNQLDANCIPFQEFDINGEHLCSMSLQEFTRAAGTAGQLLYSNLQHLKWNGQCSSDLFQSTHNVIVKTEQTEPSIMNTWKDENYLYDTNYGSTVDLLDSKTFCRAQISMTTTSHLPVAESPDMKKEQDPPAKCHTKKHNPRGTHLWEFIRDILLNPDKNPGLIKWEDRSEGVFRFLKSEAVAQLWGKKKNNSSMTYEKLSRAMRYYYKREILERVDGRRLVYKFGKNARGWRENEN
# Outline: as §1
# SPIB = SPIB (Homo sapiens, UniProt Q01892 1-262)
# Outline: as §1
# FEV = target: T5, FEV (Homo sapiens, UniProt Q99581 1-238)
# T5 sequence: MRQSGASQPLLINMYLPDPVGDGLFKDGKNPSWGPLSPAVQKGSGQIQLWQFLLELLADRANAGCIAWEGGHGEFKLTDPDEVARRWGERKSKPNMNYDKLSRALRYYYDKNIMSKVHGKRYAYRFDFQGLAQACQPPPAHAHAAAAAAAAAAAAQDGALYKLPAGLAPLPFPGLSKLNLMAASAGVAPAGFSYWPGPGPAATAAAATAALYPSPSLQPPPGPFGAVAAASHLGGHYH
# Outline: as §1
# ETV5 = ETV5 (Homo sapiens, UniProt P41161 1-510)
# Outline: as §1
# ELF4 = ELF4 (Homo sapiens, UniProt Q99607 1-663)
# Outline: as §1
# ELK4 = target: T6, ELK4 (Homo sapiens, UniProt P28324-2 1-405)
# T6 sequence: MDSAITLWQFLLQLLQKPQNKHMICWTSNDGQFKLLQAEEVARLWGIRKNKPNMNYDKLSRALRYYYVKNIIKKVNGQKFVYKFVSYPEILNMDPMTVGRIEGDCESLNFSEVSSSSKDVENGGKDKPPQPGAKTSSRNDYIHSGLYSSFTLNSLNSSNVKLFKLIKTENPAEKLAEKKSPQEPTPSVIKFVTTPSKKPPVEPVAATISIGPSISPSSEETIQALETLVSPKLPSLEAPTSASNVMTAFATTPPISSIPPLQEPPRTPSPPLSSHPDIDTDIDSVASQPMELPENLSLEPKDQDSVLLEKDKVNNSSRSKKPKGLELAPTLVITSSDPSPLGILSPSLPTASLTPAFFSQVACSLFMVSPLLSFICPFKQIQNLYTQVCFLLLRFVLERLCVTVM
# Outline: as §1
# ETV2 = target: T7, ETV2 (Homo sapiens, UniProt O00321 1-342)
# T7 sequence: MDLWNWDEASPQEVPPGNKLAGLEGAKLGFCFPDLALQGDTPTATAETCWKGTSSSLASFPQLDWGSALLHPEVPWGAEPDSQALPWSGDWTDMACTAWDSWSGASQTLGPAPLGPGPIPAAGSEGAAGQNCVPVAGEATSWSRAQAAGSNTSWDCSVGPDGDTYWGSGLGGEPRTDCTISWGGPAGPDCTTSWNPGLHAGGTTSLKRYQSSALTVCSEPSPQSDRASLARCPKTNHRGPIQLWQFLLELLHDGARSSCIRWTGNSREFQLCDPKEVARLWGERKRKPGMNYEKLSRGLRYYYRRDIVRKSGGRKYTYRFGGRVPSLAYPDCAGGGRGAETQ
# Outline: as §1
# ETV1 = ETV1 (Homo sapiens, UniProt P50549 1-477)
# Outline: as §1
# ERF = target: T8, ERF (Homo sapiens, UniProt P50548 1-548)
# T8 sequence: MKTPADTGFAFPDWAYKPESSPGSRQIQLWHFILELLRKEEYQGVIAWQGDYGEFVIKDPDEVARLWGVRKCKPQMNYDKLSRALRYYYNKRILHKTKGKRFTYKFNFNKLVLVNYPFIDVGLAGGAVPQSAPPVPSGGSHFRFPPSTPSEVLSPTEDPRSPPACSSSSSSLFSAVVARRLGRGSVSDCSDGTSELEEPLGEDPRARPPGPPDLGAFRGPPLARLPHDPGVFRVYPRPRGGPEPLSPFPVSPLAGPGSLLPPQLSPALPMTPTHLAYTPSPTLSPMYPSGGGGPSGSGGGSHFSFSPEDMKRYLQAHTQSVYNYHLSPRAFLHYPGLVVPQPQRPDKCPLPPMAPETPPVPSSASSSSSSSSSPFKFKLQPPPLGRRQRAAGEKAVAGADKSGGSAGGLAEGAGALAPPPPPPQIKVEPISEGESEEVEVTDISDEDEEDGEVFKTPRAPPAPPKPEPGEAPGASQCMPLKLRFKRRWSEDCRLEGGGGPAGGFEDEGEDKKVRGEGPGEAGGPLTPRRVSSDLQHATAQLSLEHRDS
# Outline: as §1
# ETV3L = target: T9, ETV3L (Homo sapiens, UniProt Q6ZN32 1-361)
# T9 sequence: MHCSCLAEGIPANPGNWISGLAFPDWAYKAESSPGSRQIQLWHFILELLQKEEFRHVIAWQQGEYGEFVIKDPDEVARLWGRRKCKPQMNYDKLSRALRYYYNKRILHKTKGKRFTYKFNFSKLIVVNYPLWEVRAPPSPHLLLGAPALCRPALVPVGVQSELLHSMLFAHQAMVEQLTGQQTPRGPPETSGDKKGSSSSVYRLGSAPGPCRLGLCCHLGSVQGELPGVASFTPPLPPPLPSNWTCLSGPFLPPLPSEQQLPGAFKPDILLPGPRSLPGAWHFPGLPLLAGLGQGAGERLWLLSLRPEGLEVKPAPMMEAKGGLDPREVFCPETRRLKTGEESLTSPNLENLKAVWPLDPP
# Outline: as §1
# ETS2 = target: T10, ETS2 (Homo sapiens, UniProt P15036 1-469)
# T10 sequence: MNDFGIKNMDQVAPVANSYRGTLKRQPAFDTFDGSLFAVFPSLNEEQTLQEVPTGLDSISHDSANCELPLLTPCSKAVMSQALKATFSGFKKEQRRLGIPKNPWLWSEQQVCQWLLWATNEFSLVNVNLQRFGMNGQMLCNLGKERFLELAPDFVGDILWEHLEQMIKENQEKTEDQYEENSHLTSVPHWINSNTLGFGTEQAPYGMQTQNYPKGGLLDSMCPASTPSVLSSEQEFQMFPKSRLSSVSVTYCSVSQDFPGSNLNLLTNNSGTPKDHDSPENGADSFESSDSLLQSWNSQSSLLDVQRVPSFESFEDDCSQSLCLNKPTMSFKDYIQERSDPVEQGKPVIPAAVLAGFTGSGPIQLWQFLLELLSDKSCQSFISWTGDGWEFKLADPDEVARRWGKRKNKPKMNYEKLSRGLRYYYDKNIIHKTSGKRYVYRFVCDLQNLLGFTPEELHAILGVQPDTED
# Outline: as §1
# SPDEF = target: T11, SPDEF (Homo sapiens, UniProt O95238 1-335)
# T11 sequence: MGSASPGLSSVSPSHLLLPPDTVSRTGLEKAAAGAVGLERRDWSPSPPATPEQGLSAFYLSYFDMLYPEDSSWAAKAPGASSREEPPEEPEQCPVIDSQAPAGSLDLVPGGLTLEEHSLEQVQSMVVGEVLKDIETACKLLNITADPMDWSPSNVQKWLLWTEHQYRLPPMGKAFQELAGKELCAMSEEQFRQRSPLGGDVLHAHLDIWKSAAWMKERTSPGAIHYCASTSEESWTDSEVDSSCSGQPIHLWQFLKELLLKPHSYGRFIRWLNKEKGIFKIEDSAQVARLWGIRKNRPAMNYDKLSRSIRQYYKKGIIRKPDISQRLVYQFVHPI
# Outline: as §1
# ETV7 = target: T12, ETV7 (Homo sapiens, UniProt Q9Y603 1-341)
# T12 sequence: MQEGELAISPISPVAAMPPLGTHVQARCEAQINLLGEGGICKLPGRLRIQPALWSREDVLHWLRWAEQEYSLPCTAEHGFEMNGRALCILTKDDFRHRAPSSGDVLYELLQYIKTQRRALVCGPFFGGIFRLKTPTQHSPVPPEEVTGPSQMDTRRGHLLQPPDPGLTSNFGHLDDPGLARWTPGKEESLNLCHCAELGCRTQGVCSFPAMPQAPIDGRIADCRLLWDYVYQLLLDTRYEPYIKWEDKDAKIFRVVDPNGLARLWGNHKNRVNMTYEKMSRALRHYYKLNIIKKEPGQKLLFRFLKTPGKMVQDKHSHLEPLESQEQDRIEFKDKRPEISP
# Outline: as §1
# ETV3 = target: T13, ETV3 (Homo sapiens, UniProt P41162-2 1-143)
# T13 sequence: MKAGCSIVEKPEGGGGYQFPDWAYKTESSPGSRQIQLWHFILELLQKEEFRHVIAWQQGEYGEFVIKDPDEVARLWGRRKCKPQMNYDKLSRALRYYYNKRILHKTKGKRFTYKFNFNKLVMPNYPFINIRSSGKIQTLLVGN
# Outline: as §1
# Chain of ETV1 (P50549 whole entry): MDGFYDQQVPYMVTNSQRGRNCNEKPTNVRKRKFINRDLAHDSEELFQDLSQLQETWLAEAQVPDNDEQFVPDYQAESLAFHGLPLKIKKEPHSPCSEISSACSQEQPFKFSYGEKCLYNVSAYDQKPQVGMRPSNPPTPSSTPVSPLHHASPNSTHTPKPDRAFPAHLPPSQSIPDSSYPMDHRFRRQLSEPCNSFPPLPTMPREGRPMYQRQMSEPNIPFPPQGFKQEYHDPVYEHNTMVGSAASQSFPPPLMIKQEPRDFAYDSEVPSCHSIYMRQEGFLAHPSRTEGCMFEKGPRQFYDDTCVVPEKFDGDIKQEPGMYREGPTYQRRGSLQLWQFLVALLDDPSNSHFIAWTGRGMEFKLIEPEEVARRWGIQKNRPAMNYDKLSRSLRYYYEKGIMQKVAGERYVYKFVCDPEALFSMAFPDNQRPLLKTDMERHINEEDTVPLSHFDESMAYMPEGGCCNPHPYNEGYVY
# Chain of ETV5 (P41161 whole entry): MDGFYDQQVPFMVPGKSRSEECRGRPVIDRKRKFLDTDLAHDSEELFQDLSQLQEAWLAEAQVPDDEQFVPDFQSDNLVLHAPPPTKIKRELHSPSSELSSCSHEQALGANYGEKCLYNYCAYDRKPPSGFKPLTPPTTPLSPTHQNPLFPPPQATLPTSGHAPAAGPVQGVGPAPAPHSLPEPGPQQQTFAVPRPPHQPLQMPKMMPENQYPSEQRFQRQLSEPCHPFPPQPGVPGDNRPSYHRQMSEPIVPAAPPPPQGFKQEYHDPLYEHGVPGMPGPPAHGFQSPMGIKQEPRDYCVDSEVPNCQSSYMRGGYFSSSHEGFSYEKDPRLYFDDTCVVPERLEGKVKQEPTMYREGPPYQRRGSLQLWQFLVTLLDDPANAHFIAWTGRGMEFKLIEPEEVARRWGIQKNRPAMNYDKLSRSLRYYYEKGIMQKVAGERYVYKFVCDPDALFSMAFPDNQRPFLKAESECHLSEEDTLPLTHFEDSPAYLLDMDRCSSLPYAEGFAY
# Chain of ELF1 (P32519 whole entry): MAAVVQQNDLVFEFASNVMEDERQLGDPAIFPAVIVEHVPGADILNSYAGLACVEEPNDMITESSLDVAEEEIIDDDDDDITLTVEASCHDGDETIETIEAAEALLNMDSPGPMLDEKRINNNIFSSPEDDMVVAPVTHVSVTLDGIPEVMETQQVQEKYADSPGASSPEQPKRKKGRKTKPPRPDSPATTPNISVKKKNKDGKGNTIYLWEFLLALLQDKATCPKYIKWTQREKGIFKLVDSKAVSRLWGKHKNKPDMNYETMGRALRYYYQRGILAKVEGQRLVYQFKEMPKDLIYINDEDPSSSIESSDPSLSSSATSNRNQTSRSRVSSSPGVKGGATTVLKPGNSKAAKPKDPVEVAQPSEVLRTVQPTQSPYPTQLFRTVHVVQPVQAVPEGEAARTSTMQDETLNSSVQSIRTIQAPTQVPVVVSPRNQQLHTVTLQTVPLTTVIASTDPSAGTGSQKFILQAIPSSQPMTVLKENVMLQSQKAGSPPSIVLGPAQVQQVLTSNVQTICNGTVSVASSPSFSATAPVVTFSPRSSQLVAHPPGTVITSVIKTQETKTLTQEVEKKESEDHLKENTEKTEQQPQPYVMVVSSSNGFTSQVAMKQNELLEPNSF
# Chain of SPIB (Q01892 whole entry): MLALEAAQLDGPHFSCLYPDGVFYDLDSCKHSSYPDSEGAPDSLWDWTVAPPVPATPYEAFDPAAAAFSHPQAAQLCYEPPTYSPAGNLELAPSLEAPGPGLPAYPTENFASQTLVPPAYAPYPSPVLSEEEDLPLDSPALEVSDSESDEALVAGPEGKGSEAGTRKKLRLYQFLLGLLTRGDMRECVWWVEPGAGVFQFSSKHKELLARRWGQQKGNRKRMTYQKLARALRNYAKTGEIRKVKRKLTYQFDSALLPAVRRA
# Chain of ELF4 (Q99607 whole entry): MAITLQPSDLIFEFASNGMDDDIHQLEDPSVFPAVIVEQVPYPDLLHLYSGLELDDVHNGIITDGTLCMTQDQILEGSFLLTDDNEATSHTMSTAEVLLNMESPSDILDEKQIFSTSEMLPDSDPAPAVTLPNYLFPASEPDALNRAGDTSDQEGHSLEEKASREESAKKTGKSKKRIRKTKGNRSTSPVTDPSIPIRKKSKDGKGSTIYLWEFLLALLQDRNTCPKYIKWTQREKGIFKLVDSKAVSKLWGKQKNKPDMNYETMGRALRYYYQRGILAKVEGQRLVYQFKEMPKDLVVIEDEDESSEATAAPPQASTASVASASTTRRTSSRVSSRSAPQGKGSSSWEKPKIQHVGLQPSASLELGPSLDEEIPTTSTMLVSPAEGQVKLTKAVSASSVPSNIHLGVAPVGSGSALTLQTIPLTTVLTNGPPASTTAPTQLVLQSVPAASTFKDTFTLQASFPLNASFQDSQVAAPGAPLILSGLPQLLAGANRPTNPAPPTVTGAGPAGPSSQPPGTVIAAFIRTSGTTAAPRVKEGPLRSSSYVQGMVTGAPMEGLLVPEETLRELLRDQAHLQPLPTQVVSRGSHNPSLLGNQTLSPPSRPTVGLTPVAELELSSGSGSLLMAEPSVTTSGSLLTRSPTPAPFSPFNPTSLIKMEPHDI
sequence,measurement,setting,value
TGCAGC,binding signal,ELK1,"1.07 fold enrichment (6-mer frequency, TF over GST control)"
same,binding signal,GABPA,"1.16 fold enrichment (6-mer frequency, TF over GST control)"
same,binding signal,ERG,"1.06 fold enrichment (6-mer frequency, TF over GST control)"
same,binding signal,ELF1,"1.09 fold enrichment (6-mer frequency, TF over GST control)"
same,binding signal,EHF,"1.09 fold enrichment (6-mer frequency, TF over GST control)"
same,binding signal,SPIB,"1.17 fold enrichment (6-mer frequency, TF over GST control)"
same,binding signal,FEV,"1.08 fold enrichment (6-mer frequency, TF over GST control)"
same,binding signal,ETV5,"1.03 fold enrichment (6-mer frequency, TF over GST control)"
same,binding signal,ELF4,"1.1 fold enrichment (6-mer frequency, TF over GST control)"
same,binding signal,ELK4,"1.15 fold enrichment (6-mer frequency, TF over GST control)"
same,binding signal,ETV2,"1.12 fold enrichment (6-mer frequency, TF over GST control)"
same,binding signal,ETV1,"1.02 fold enrichment (6-mer frequency, TF over GST control)"
same,binding signal,ERF,"1.13 fold enrichment (6-mer frequency, TF over GST control)"
same,binding signal,ETV3L,"1.07 fold enrichment (6-mer frequency, TF over GST control)"
same,binding signal,ETS2,"1.1 fold enrichment (6-mer frequency, TF over GST control)"
same,binding signal,SPDEF,"1.15 fold enrichment (6-mer frequency, TF over GST control)"
same,binding signal,ETV7,"1.04 fold enrichment (6-mer frequency, TF over GST control)"
same,binding signal,ETV3,"1.05 fold enrichment (6-mer frequency, TF over GST control)"
